Experimental data taken from PubChem BioAssay (NCI).
This is part of a sample that, as a whole, favours compounds with a hit. Of some 83,000 tested, about 20% had one in any assay.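 Activity criterion: percent growth below 10, measured after cells in 96-well plates were exposed to a single compound concentration for 48 hours.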 A number with no mark means an inactive call. Active and inactive are the calls of the source.

How the values were obtained:
Assay in all cases: NCI-60 one-dose screen, 48 h (100 = growth as untreated, 0 = no growth, -100 = all killed)
Conditions in all cases: 10 µM unless noted
[1] = system: EKVX NSCLC
[2] = system: SN12C renal
[3] = system: UO-31 renal
[4] = system: TK-10 renal
[5] = system: ACHN renal
[6] = system: CAKI-1 renal
[7] = system: A498 renal
[8] = system: CCRF-CEM leukemia
[9] = system: MOLT-4 leukemia
[10] = system: SR leukemia
[11] = system: RPMI-8226 leukemia
[12] = system: OVCAR-8 ovarian
[13] = system: OVCAR-5 ovarian
[14] = system: OVCAR-4 ovarian
[15] = system: SK-OV-3 ovarian
[16] = system: IGROV1 ovarian
[17] = system: OVCAR-3 ovarian
[18] = system: HS 578T breast
[19] = system: NCI/ADR-RES ovarian
[20] = system: T-47D breast

| Compound | growth [1] [%] | growth [2] [%] | growth [3] [%] | growth [4] [%] | growth [5] [%] | growth [6] [%] | growth [7] [%] | growth [8] [%] | growth [9] | growth [10] [%] | growth [11] [%] | growth [12] [%] | growth [13] [%] | growth [14] [%] | growth [15] [%] | growth [16] | growth [17] [%] | growth [18] [%] | growth [19] [%] | growth [20] |
| --- | --- | --- | --- | --- | --- | --- | --- | --- | --- | --- | --- | --- | --- | --- | --- | --- | --- | --- | --- | --- |
| CCCCCCC(C)(O)c1ccccc1 (centres undefined) | 101 | 96.7 | 80.3 | 106 | 103 | 96.8 | 145 | 91.9 | 106% | 97.6 | 107 | 115 | 98.5 | 110 | 103 | 122% | 117 | 117 | 101 | 101% |
| Oc1ccccc1C=Nc1ccccc1N=Cc1ccccc1O.[Cu+2] | 67.1 | 60.3 | 24 | 84.1 | 57.3 | 68.6 | 92.8 | 27.9 | 3.28% (active) | 66.3 | 19.1 | 15.1 | 103 | 35.5 | 76 | 55.5% | 71.7 | 137 | 20.2 | 20.2% |
| COc1ccc(-c2nn(-c3cccc(Cl)c3)cc2C2CC(c3ccccc3)=NN2C(C)=O)cc1 (centres undefined) | 67.6 | 69.7 | 58.9 | 62.8 | 15.1 | 53 | 56.9 | 83 | 93.9% | 75.6 | 97.6 | 56.3 | 80.9 | 23.3 | 32.2 | 57% | 80.6 | 43.2 | 74.3 | 44.7% |
| O=C(CCc1nnc(Cn2cncn2)o1)c1nc2ccccc2[nH]1 | 116 | 92.6 | 92.4 | 108 | 113 | 102 | 96 | 96.4 | 92.4% | 82 | 108 | 107 | 107 | 111 | 116 | 118% | 122 | 127 | 105 | 108% |
| O=C(CSc1nnc(Nc2ccccc2)s1)NCCc1ccc(F)cc1 | 91.7 | 103 | 48.4 | 128 | 107 | 106 | 93.1 | 117 | 103% | 164 | 145 | 117 | 92.9 | 102 | 113 | -2.38% (active) | 113 | 119 | 99.3 | 94.8% |
| Cc1cc(C)c2c(c1)N1OC(C2)C[C@H]1/C=C/c1ccccc1 (some centres undefined) | 90 | 92.2 | 79.1 | 108 | 112 | 85.6 | 99.9 | 92.9 | 77.7% | 83.2 | 94.9 | 102 | 99 | 81.8 | 116 | 82.3% | 116 | 122 | 95.9 | 93.6% |
| Cc1ccc(NC(=O)COC(=O)c2ccc(S(=O)(=O)N3CCCCCC3)cc2)cc1 | 111 | 98.7 | 85.8 | 178 | 107 | 108 | 128 | 135 | 127% | 131 | 97.6 | 98.8 | 84 | 105 | 79.4 | 101% |  | 113 | 105 | 5.22% (active) |
| O[C@@H]1Cc2ccc3ccccc3c2N[C@H](c2ccoc2)C1 | 95.9 | 103 | 82.3 | 106 | 103 | 96.6 | 84.4 | 81.3 | 88.2% | 93.3 | 103 | 101 | 100 | 99.1 | 102 | 109% | 115 | 104 | 103 | 93.8% |
